Source: PubChem BioAssay (National Center for Advancing Translational Sciences (NCATS))
Sampled rows, rich in hits. Any-hit rate of the full collection: about 2.8%.
GALC G270D up: raises human GALC G270D mutant activity in cells. actives 0.1% (n = 45,000). 145M-Twi-hGALC-G270D cells, HMU-beta-Gal fluorescence, 48 h. P54803. Potency, µM (top dose mostly 57.5 µM), actives largely listed as activators; also: nearly all actives have a fitted effect of over 65% in size
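qHTS, 1536-well; 145M-Twi-hGALC-G270D cells (WT line also made) in DMEM/F12 + 10% FBS; compound incubation on live cells; HMU-β-gal 0.1 mM final, pH 5.2, NaTC; carbonate stop; fluorescence increase = enhanced residual activity.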
B2AR arrestin ag: ADRB2 beta-arrestin recruitment. 44,000 tested, under 10 active. P07550. HTLA Tango cells, beta-arrestin recruitment, luciferase luminescence, 18 h. Potency, µM (series often up to 46.1 µM), usual class: activators
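Receptor–beta-arrestin recruitment read by tTA-responsive luciferase: compound titrations (up to 46 µM) incubated 18 h with Tango cells, then luminescent substrate 15 min at room temperature. Concentration-response fits classified by r2, efficacy and activity.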
DRV1 agonist: activates human resolvin D1 receptor GPR32; actives 2.5% (n = 48,000); AID 1346428; activation, % at 76.9 µM; CHO-K1 GPR32 beta-arrestin PathHunter luminescence, 90 min; zero percent set by DMSO-only wells; O75388;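 active = activation of at least 60% and not above a set upper limit, about 1 call in 100 departs from these limits; inconclusive = activation of 40% to 60%, or above that upper limit; inactive = activation under 40%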
Target sequence (O75388 whole entry, looked up): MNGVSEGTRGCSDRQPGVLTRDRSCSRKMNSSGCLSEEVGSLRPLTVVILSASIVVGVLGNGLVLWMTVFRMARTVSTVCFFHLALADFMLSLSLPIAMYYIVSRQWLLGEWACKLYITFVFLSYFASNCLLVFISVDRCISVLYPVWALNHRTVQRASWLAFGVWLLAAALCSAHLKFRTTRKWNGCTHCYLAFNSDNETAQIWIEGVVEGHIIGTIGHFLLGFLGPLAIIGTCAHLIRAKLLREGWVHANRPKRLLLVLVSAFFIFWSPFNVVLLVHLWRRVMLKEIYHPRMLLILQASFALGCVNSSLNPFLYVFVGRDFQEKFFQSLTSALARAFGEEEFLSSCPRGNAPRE
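Luminescent readout of beta-Gal complementation quantifies ligand-induced beta-arrestin association with GPR32 in CHO-K1 cells; 90 min compound incubation at 37 °C, detection 1 h at room temperature.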
FH mod: Identification of activators of human fumarate hydratase by quantitative high-throughput screening. Fumarate hydratase, mitochondrial (Homo sapiens), P07954. FH coupled MDH/diaphorase resazurin fluorescence, 15 min. Potency, µM (top dose mostly 79.9 µM), actives largely listed as inhibitors. actives 0.22% (n = 54,000). AID 1347055, 2019; also: the screen sought activators but most active calls are inhibition curves; nearly all actives have a fitted effect of over 45% in size
Large screens that a line does not name were inactive; ! = repeats disagree. Unless noted, calls follow the shape of the dose curve; as a rule, active = well fitted curve in the direction sought with a large enough effect; inconclusive = small, poorly fitted or top-dose-only effect, or another doubt; inactive = no such curve, though single readings can be large; an effect the other way counts as inactive or inconclusive.

COc1ccc(C2=CC(=O)OC2Cc2ccc(O)cc2)c(O)c1 (stereo not drawn)	none (no result: GALC G270D up, B2AR arrestin ag, DRV1 agonist)
CC1(C)CC[C@]2(C(=O)O)[C@H](O)C[C@]3(C)C(=CCC4[C@@]5(C)CC[C@H](O[C@@H]6O[C@H](CO[C@@H]7OC[C@H](O)[C@H](O)[C@H]7O[C@@H]7OC[C@@H](O)[C@H](O)[C@H]7O)[C@@H](O)[C@H](O)[C@H]6O[C@@H]6O[C@H](CO)[C@@H](O)[C@H](O)[C@H]6O)C(C)(C)C5CC[C@]43C)[C@@H]2C1 (stereo partly drawn)	none (no result: GALC G270D up, B2AR arrestin ag, DRV1 agonist)
CN1CCCCC1CCN1c2ccccc2Sc2ccc(S(C)=O)cc21 (stereo not drawn)	DRV1 agonist 64.5 (no result: B2AR arrestin ag)
Cc1cc(Nc2cccc(Cl)c2)nc2ccc(NC(=O)c3cccnc3)cc12	DRV1 agonist 60, FH mod inconclusive
COc1ccc(C)c2sc(N3CCN(C(=O)c4ccco4)CC3)nc12	DRV1 agonist 86
Cc1cc2[nH]c(=O)c(=O)[nH]c2cc1S(=O)(=O)N1CCN(c2cccc(C)c2C)CC1	none
O=C(NCCc1ccccc1)c1ccc2c(c1)N(Cc1ccc(F)cc1Cl)C(=O)CS2	DRV1 agonist 108
C=CC(C)(C)C1(CC2NC(=O)C3CCCN3C2=O)C(=O)Nc2cc3c(cc21)C=CC(C)(C)O3 (stereo not drawn)	none (no result: GALC G270D up, B2AR arrestin ag, DRV1 agonist)
CCOCCCN1C(=O)c2[nH]nc(-c3ccccc3O)c2C1c1ccc(CC)cc1 (stereo not drawn)	B2AR arrestin ag 7.1µM
O=C(Cc1ccc(F)cc1)NCCc1csc2nc(-c3ccccc3F)nn12	DRV1 agonist 62
Cc1ccc(-c2nc3ccccc3[nH]2)cc1NC(=O)COc1ccccc1[N+](=O)[O-]	DRV1 agonist 79.1
CC(C)(C)c1ccc(OCC(=O)Nc2ccc(S(=O)(=O)Nc3ncccn3)cc2)cc1	DRV1 agonist 79
CC(C)c1ccc(NS(=O)(=O)c2ccc3nc(-c4ccccc4)[nH]c3c2)cc1	DRV1 agonist 110
Cc1ccc(NS(=O)(=O)c2ccc3nc(-c4ccccc4)[nH]c3c2)c(Cl)c1	DRV1 agonist 104
C[C@@H](CN(C)C)CN1c2ccccc2Sc2ccccc21	DRV1 agonist inconclusive (no result: B2AR arrestin ag)
O=C(O)Cc1cn([C@@H]2OC[C@@H](O[C@@H]3O[C@H](CO)[C@@H](O)[C@H](O)[C@H]3O)[C@H](O)[C@H]2O[C@@H]2O[C@H](CO)[C@@H](O)[C@H](O)[C@H]2O)c2ccccc12	none (no result: GALC G270D up, B2AR arrestin ag, DRV1 agonist)
CCCOc1ccc(/C=C/C(=O)Nc2sc3c(c2C(=O)OCC)CCC(C)C3)cc1OC (stereo not drawn)	none
Cc1cc(C)c(S(=O)(=O)Nc2ccc3oc4c(c3c2)C(=O)CC(C)(C)C4)cc1C	none
O=C(/C=C/c1ccc(O)cc1)OC1[C@H](O)CC(O)(C(=O)O)C[C@H]1O (stereo partly drawn)	none (no result: GALC G270D up, B2AR arrestin ag, DRV1 agonist)
CCCCN1CC(c2nc3ccccc3n2CCCCOc2c(C)cccc2C)CC1=O (stereo not drawn)	DRV1 agonist 72
CCOc1ccc(-c2cc(CCCC(=O)NCCc3cc(OC)c(OC)c(OC)c3)no2)cc1	DRV1 agonist 72
CCOc1ccccc1NC(=O)c1cc2ccc3cccnc3c2[nH]1	none
COc1c(C(C)C)c(O)c(O)c2c1C(OC)[C@H]1OC(=O)[C@@]23CCCC(C)(C)[C@H]13 (stereo partly drawn)	FH mod 13µM (no result: GALC G270D up, B2AR arrestin ag, DRV1 agonist)
COc1cc(C(=O)NC2CCN(C)CC2)c(F)cc1Nc1ncc2c(n1)N(C1CCCC1)CC(F)(F)C(=O)N2C	none (no result: GALC G270D up, B2AR arrestin ag, DRV1 agonist)
O=C(NCCc1csc(-c2ccc(F)cc2)n1)c1ccc(Br)o1	DRV1 agonist inconclusive
OC[C@@]1(O)CO[C@@H](OC[C@H]2O[C@@H](Oc3ccccc3)[C@H](O)[C@@H](O)[C@@H]2O)[C@@H]1O	none (no result: GALC G270D up, B2AR arrestin ag, DRV1 agonist)
CC1=C2C(=O)C=C(CO)C2C2OC(=O)C(CS(=O)(=O)O)C2C(OC(=O)Cc2ccc(O)cc2)C1 (stereo not drawn)	none (no result: GALC G270D up, B2AR arrestin ag, DRV1 agonist)
COc1ccc(C(=O)Nc2nc3ccccc3n2CCOc2ccc(Cl)cc2)cc1	FH mod inconclusive
CC(=O)NCc1cccc(OC[C@@H](O)CNCCc2ccc(NS(=O)(=O)c3ccccc3)cc2)c1	none (no result: GALC G270D up, B2AR arrestin ag, DRV1 agonist)
O=C(NCCc1ccc(Cl)cc1)c1ccc2c(c1)N(Cc1ccc(F)cc1Cl)C(=O)CS2	none
CCC(=O)N1CCc2cc(S(=O)(=O)N(C)c3cccc(C)c3)ccc21	DRV1 agonist 63
Cc1ccc(-n2ccnc(NCCc3ccc(S(N)(=O)=O)cc3)c2=O)c(C)c1	DRV1 agonist 80.5
C[C@@H]1O[C@@H](O[C@H]2[C@H](OC(=O)[C@]34CCC(C)(C)C[C@H]3C3=CCC5[C@@]6(C)C[C@@H](O)[C@@H](O)[C@@](C)(CO)C6[C@H](O)C[C@@]5(C)[C@]3(C)CC4)OC[C@H](O)[C@@H]2O)[C@H](O)[C@H](O)[C@H]1O[C@@H]1OC[C@@H](O)[C@H](O[C@H]2O[C@H](C)[C@@H](O)[C@H](O)[C@@H]2O)[C@H]1O (stereo partly drawn)	none (no result: GALC G270D up, B2AR arrestin ag, DRV1 agonist)
Cc1oc2ccccc2c1CNC(=O)NCc1cccs1	none (no result: GALC G270D up, B2AR arrestin ag, DRV1 agonist)
CCC(=O)N1CCc2cc(S(=O)(=O)NCc3ccc(C)cc3)ccc21	none
Cc1ccc(Cl)cc1-n1ncc2c(N3CCC(C)CC3)ncnc21	DRV1 agonist 62
O=C(CC(c1ccccc1)c1cc(Br)ccc1O)NCC1(c2ccccc2)CCCC1 (stereo not drawn)	DRV1 agonist 108 (no result: GALC G270D up, FH mod)
Cc1oc(-c2ccccc2)nc1CNS(=O)(=O)c1ccc(Cl)cc1	DRV1 agonist 115.4
Cc1cc2c(C(C)C)c(O)c(O)c(C=O)c2c(O)c1-c1c(C)cc2c(C(C)C)c(O)c(O)c(C=O)c2c1O	FH mod 28µM! (no result: B2AR arrestin ag)
O=C(CCNS(=O)(=O)c1ccc2c(c1)CCN2C(=O)C1CC1)N1CCN(c2ccc(F)cc2)CC1	DRV1 agonist 69
COc1cc2nc(N3CCCC3)nc(NCCCCCN3CCCC3)c2cc1OC	none (no result: GALC G270D up, B2AR arrestin ag, DRV1 agonist)
COc1ccc(C(=O)NCc2cc(C(C)C)no2)cc1OC1CCN(C)CC1	none (no result: GALC G270D up, B2AR arrestin ag, DRV1 agonist)
Cc1ccc(-n2ccnc(NCCc3ccc(S(N)(=O)=O)cc3)c2=O)cc1C	DRV1 agonist 95.2
COc1ccc(OCCn2c(NC(=O)c3ccc(OC)cc3)nc3ccccc32)cc1	DRV1 agonist 63
C#CC1(O)CC[C@H]2[C@@H]3CCC4=CCCC[C@@H]4[C@H]3CC[C@@]21C (stereo partly drawn)	DRV1 agonist 105.4 (no result: B2AR arrestin ag)
COC(=O)C1=CO[C@@H](O[C@@H]2O[C@H](CO)[C@@H](O)[C@H](O)[C@H]2O)[C@@H]2[C@@H](C)[C@@H](O)C(O)[C@H]12 (stereo partly drawn)	none (no result: GALC G270D up, B2AR arrestin ag, DRV1 agonist)
COc1cc2c(cc1OC)N1C(=O)C[C@@]34C=CC[N@+]5([O-])CC[C@H]2[C@H](CC3)[C@@]145	none (no result: GALC G270D up, B2AR arrestin ag, DRV1 agonist)
CCc1cccc(C)c1NC(=O)CSc1nnc(N)s1	DRV1 agonist 94
C[C@@H]1O[C@@H](O[C@H]2[C@H](O)[C@@H](O)[C@H](OC[C@H]3O[C@@H](OC(=O)[C@]45CCC(C)(C)C[C@H]4C4=CCC6[C@@]7(C)C[C@@H](O)[C@H](O)[C@@](C)(CO)C7[C@H](O)C[C@@]6(C)[C@]4(C)CC5)[C@H](O)[C@@H](O)[C@@H]3O)O[C@@H]2CO)[C@H](O)[C@H](O)[C@H]1O (stereo partly drawn)	none (no result: GALC G270D up, B2AR arrestin ag, DRV1 agonist)
COc1ccccc1/C=C/c1nc(C#N)c(N2CCN(C)CC2)o1	GALC G270D up 28µM
Cc1ccc2c(c1)c(=O)c1ccccc1n2CCCC(=O)Nc1ccc(C)c(F)c1	none
Cc1ccc(OCC(=O)Nc2nnc(SCc3cc(=O)c4ccccc4[nH]3)s2)cc1	DRV1 agonist 120
